# Some of the results follow. The true hit rate is not given.
# B1: HC975 (peptide)
# chain: CAGAVQNEITAGNASASA
# B2: HC1348 (peptide)
# chain: CAGCPPDSDAAGNASASA
# B3: FS-2766 (peptide)
# chain: CARQRRSHVLAGNASASA
# B4: FS-3164 (peptide)
# chain: CARQRRSSGHAGNASASA
# B5: FS-2763 (peptide)
# chain: CARQRRHPELAGNASASA
# B6: FS-2366 (peptide)
# chain: CARQRRPWEPAGNASASA
# B7: FS-2767 (peptide)
# chain: CARQRRVAGLAGNASASA
# B8: HC719 (peptide)
# chain: CASRSLTPCTAGNASASA
# B9: HC242 (peptide)
# chain: CANYATGNLPAGNASASA
# B10: FS-679 (peptide)
# chain: CAKRRRGRKSAGNASASA
# B11: FS-1438 (peptide)
# chain: CAYHFRGRRSAGNASASA
# B12: FS-1325 (peptide)
# chain: CAFRRRGRRSAGNASASA
# B13: FS-3162 (peptide)
# chain: CARMKRIFYRAGNASASA
# B14: HC1000 (peptide)
# chain: CACVVIVGRVAGNASASA
# B15: FS-922 (peptide)
# chain: CAVKKRKGRVAGNASASA
# B16: FS-1751 (peptide)
# chain: CARMKRAGRVAGNASASA
# B17: HC130 (peptide)
# chain: CAEVVRSTWVAGNASASA
# B18: HC1100 (peptide)
# chain: CALVNLLPAIAGNASASA
# B19: HC219 (peptide)
# chain: CARNLGKVIDAGNASASA
# B20: HC311 (peptide)
# chain: CATQGCNCSIAGNASASA
# B21: DV3 (peptide)
# chain: CARPRRTKKTAGNASASA
# B22: FS-125 (peptide)
# chain: CAGKGRKYREAGNASASA
# B23: FS-1650 (peptide)
# chain: CARKRRAKREAGNASASA
# B24: FS-953 (peptide)
# chain: CARMDRVKKEAGNASASA
# B25: FS-892 (peptide)
# chain: CAVMGRMKREAGNASASA
# B26: FS-529 (peptide)
# chain: CAGDGRSYRGAGNASASA
# B27: FS-710 (peptide)
# chain: CARPRRMKREAGNASASA
# B28: HC2209 (peptide)
# chain: CAEVVTSYWVAGNASASA
# B29: HC714 (peptide)
# chain: CADLVGWPAPAGNASASA
# B30: HC261 (peptide)
# chain: CAYHVTNDCPAGNASASA
# B31: FS-809 (peptide)
# chain: CAKKWRMKREAGNASASA
# B32: FS-843 (peptide)
# chain: CAPWQRVDRDAGNASASA
# B33: FS-430 (peptide)
# chain: CAGQPRRSRDAGNASASA
# B34: HC389 (peptide)
# chain: CAASCRPLTDAGNASASA
# B35: FS-164 (peptide)
# chain: CAGRLRPLRDAGNASASA
# B36: FS-639 (peptide)
# chain: CAAFGRRRRDAGNASASA
# B37: HC636 (peptide)
# chain: CANHLTPLRDAGNASASA
# B38: FS-357 (peptide)
# chain: CALQGRSSRDAGNASASA
# B39: HC1148 (peptide)
# chain: CASWLRDIWDAGNASASA
# B40: FS-840 (peptide)
# chain: CAPPPRRTRDAGNASASA
# B41: HC2009 (peptide)
# chain: CAVYCCSMSYAGNASASA
# B42: HC1942 (peptide)
# chain: CATTPCSGSQAGNASASA
# B43: FS-177 (peptide)
# chain: CALTRRMRRDAGNASASA
# B44: FS-2937 (peptide)
# chain: CARHIRLVLKAGNASASA
# B45: FS-906 (peptide)
# chain: CAFQRRRRRDAGNASASA
# B46: FS-647 (peptide)
# chain: CADRRRRRRDAGNASASA
# B47: FS-1158 (peptide)
# chain: CARHIRRRRDAGNASASA
# B48: FS-1671 (peptide)
# chain: CAFQRRMAGMAGNASASA
# B49: FS-871 (peptide)
# chain: CASRMREDRDAGNASASA
# Target: furin, P09958
# Assay: furin cleavage Z-score vs untreated control; higher = more cleavage, active = 3.5 or more, inactive = 1 or less, 8 variable residues between constant flanks
# Method in brief: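 Furin cleavage was scored on 8-mer peptides joined to a cDNA oligonucleotide and bound to magnetic beads at the N-terminus. Digestion with purified furin (1:10 enzyme:substrate, 0.01 ml, 50 mM HEPES pH 7.5, CaCl2, NaCl) lasted 7.5, 15 or 30 min. Freed DNA was tagged with adapters by PCR, sequenced and counted; the cleavage Z-score is the lowess-adjusted log count versus furin-free reactions, scaled by median absolute deviation.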
# Chain of furin, P09958 (P09958 whole entry): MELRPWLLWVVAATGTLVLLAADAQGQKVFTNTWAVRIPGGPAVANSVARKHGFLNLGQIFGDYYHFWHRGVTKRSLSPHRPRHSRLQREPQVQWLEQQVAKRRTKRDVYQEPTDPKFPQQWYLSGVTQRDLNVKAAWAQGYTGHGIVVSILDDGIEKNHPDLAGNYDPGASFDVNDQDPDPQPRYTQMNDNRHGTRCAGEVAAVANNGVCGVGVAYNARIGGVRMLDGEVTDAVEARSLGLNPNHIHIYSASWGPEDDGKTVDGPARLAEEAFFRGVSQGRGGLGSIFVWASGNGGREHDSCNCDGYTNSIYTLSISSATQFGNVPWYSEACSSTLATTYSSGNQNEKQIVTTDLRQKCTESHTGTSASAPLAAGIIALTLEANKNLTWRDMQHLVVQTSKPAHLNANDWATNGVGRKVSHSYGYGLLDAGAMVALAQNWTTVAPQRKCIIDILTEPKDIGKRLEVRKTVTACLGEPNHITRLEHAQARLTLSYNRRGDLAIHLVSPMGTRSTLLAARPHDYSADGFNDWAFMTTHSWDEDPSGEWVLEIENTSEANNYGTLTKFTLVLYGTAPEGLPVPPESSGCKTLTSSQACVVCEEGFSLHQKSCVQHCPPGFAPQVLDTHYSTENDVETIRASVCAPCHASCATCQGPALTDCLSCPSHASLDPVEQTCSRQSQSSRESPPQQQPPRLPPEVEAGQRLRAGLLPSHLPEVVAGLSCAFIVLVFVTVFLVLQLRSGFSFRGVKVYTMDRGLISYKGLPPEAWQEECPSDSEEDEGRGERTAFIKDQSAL
Sequence,furin cleavage Z-score (7.5 min),furin cleavage Z-score (15 min),furin cleavage Z-score (30 min)
B1,-1.74 (inactive),-0.537 (inactive),-1.39 (inactive)
B2,0.143 (inactive),-0.261 (inactive),-1.34 (inactive)
B3,2.3,4.17 (active),4.75 (active)
B4,6.61 (active),6.83 (active),6.04 (active)
B5,2.08,1.42,4.23 (active)
B6,-0.356 (inactive),-0.595 (inactive),-1.76 (inactive)
B7,-1.21 (inactive),-0.684 (inactive),1.04
B8,-0.572 (inactive),-2.71 (inactive),0.443 (inactive)
B9,-0.747 (inactive),0.727 (inactive),-1.07 (inactive)
B10,0.804 (inactive),2.45,1.45
B11,8.22 (active),8.64 (active),7.23 (active)
B12,7.29 (active),7.04 (active),5.71 (active)
B13,0.804 (inactive),2.26,-0.0374 (inactive)
B14,0.746 (inactive),-1.22 (inactive),1.75
B15,3.3,4.91 (active),6.5 (active)
B16,5.19 (active),5.19 (active),5.87 (active)
B17,-1.7 (inactive),-0.333 (inactive),-1.26 (inactive)
B18,1.21,0.684 (inactive),0.808 (inactive)
B19,-0.809 (inactive),0.0222 (inactive),-1.18 (inactive)
B20,-0.897 (inactive),-0.922 (inactive),-0.937 (inactive)
B21,0.136 (inactive),1.59,1.15
B22,8.32 (active),9.76 (active),7.89 (active)
B23,13 (active),13.6 (active),9.6 (active)
B24,0.785 (inactive),2.5,3.22
B25,13 (active),13.9 (active),9.25 (active)

Sequence,furin cleavage Z-score (7.5 min),furin cleavage Z-score (15 min),furin cleavage Z-score (30 min)
B26,-0.56 (inactive),-0.653 (inactive),-0.179 (inactive)
B27,12.1 (active),12.6 (active),8.41 (active)
B28,-1.41 (inactive),-1.3 (inactive),-1.27 (inactive)
B29,-0.648 (inactive),-0.464 (inactive),-1.65 (inactive)
B30,-0.934 (inactive),-0.574 (inactive),-0.88 (inactive)
B31,12.2 (active),12.8 (active),10.8 (active)
B32,-0.541 (inactive),0.153 (inactive),-0.511 (inactive)
B33,8.53 (active),9.91 (active),6.63 (active)
B34,-0.403 (inactive),-0.436 (inactive),0.514 (inactive)
B35,6.08 (active),7.11 (active),5.86 (active)
B36,6.8 (active),6.94 (active),5.25 (active)
B37,-0.625 (inactive),-0.983 (inactive),-0.425 (inactive)
B38,0.94 (inactive),1.14,2.12
B39,-1.29 (inactive),-0.331 (inactive),0.22 (inactive)
B40,7.22 (active),7.26 (active),5.47 (active)
B41,-0.694 (inactive),-1.09 (inactive),-1.22 (inactive)
B42,-0.135 (inactive),-0.54 (inactive),-2.05 (inactive)
B43,14 (active),14.8 (active),9.72 (active)
B44,-1.39 (inactive),-0.583 (inactive),-0.338 (inactive)
B45,11.2 (active),12 (active),8.45 (active)
B46,7.06 (active),7.21 (active),4.92 (active)
B47,10.5 (active),10.7 (active),6.88 (active)
B48,-0.225 (inactive),-0.266 (inactive),0.306 (inactive)
B49,-0.996 (inactive),-0.456 (inactive),1.09

# — the supplement of paper PMC3545927
